This note sets out measurements from PMC5515408, “Sequence-specific DNA binding by MYC/MAX to low-affinity non-E-box motifs”.

Over roughly 4,500 sequences, “log2 normalized fluorescence” has its median near -0.34; the highest 2% begin near 3.3. This is one part of a sample in which the highest values are shown more often than they occur.

Chain of MAX:MAX (p21) (P61244 other isoform, or with tags, fused parts or gaps): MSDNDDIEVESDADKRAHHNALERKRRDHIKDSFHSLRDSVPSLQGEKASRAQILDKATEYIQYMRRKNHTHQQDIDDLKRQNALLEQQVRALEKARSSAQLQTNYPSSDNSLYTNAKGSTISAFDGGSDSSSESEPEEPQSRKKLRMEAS

This assay addresses MAX:MAX (p21) (human, UniProt P61244-2 1-151). The assay is described as follows: protein-binding microarray (anti-MAX antibody); PBM: 15 mM Tris-HCl pH 7.5, 100 mM KCl, 0.075% NP40, 7.5 mM beta-mercaptoethanol, 375 ng/ul BSA, 8 ng/ul poly(dA-dT):(dA-dT), 550 ng complex, 60 min, room tempe; high values mean tight binding. The settings on record: protein: recombinant; tags: 6xHis; chain copies: 2; label: 3' end of printed strand (linker) attached to glass slide; dsDNA, one strand shown. A digest of the protocol:
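Recombinant His-tagged human MYC:MAX or MAX:MAX dimers (550 ng, expressed in E. coli) were incubated for 60 min at room temperature in Tris-KCl buffer, pH 7.5, with NP40, BSA and poly(dA-dT) competitor. The custom Agilent glass array held ~5000 unique 12-nt sequences, each spotted in triplicate and made double-stranded by primer extension. Bound protein was detected with anti-MAX and secondary antibodies and scanned at 543 nm. Binding is reported as log2 normalized fluorescence.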
With “CCGGCTTGCACTTGGTATTAATAGCTAAGATTACTATATCGACG”, the binding signal is 0.423 log2 normalized fluorescence.
As for “CCGGCTCACACGCGGTTTTAATAGCTAAGATTACTATATCGACG”, the figure is 3.17 log2 normalized fluorescence; as for “CCGGCTGAAGGATTGTATTAATAGCTAAGATTACTATATCGACG”, -0.589 log2 normalized fluorescence; as for “CCGGCTGAAAAACCGTATTAATAGCTAAGATTACTATATCGACG”, -0.672 log2 normalized fluorescence.
The value for “CCGGCTGACACACGTTATTAATAGCTAAGATTACTATATCGACG” was 2.37 log2 normalized fluorescence.
The value for “CCGGCTGAGGCCATGTATTAATAGCTAAGATTACTATATCGACG” was 0.0723 log2 normalized fluorescence.
Regarding “CCGGCTGACACGGTATATTAATAGCTAAGATTACTATATCGACG”, the binding signal was 1.17 log2 normalized fluorescence.
As for “CCGGCTGAAGCCTGGTATTAATAGCTAAGATTACTATATCGACG”, the figure is 0.476 log2 normalized fluorescence; as for “CCGGCTGGCACCTGGTTTTAATAGCTAAGATTACTATATCGACG”, 1.82 log2 normalized fluorescence.
The value for “CCGGCGGACACGTGGTATTAATAGCTAAGATTACTATATCGACG” was 3.33 log2 normalized fluorescence; that for “CCGGCTGACTCGCTGTATTAATAGCTAAGATTACTATATCGACG” was 0.114 log2 normalized fluorescence; that for “CCGGCTGGCACGTGCTATTAATAGCTAAGATTACTATATCGACG” was 3.25 log2 normalized fluorescence.
As for “CCGGCTGATGAACAGTATTAATAGCTAAGATTACTATATCGACG”, the figure is -0.468 log2 normalized fluorescence; as for “CCGGCTGACACGTGGTTTTAATAGCTAAGATTACTATATCGACG”, 3.37 log2 normalized fluorescence; as for “CCGGCTGAACGCCTGTATTAATAGCTAAGATTACTATATCGACG”, 0.727 log2 normalized fluorescence.
For “CCGGCTGGCACGTCGGATTAATAGCTAAGATTACTATATCGACG”, the binding signal is 1.33 log2 normalized fluorescence.
The value for “CCGGCTTACACGTGGTATTAATAGCTAAGATTACTATATCGACG” was 3.3 log2 normalized fluorescence; that for “CCGGCTGAAGAACCGTATTAATAGCTAAGATTACTATATCGACG” was -0.66 log2 normalized fluorescence; that for “CCGGCTGACCCAGTGTATTAATAGCTAAGATTACTATATCGACG” was -0.0826 log2 normalized fluorescence.
As for “CCGGCTGAACGCTGGTATTAATAGCTAAGATTACTATATCGACG”, the figure is 0.233 log2 normalized fluorescence; as for “CCGGCTGACACGTGCTGTTAATAGCTAAGATTACTATATCGACG”, 3 log2 normalized fluorescence.
As for “CCGGCGAACACGTAGTATTAATAGCTAAGATTACTATATCGACG”, the figure is 2.25 log2 normalized fluorescence; as for “CCGGCCGGCACGTGGTGTTAATAGCTAAGATTACTATATCGACG”, 3.21 log2 normalized fluorescence; as for “CCGGCTGAACGTTGGTATTAATAGCTAAGATTACTATATCGACG”, 0.152 log2 normalized fluorescence.
For the sequence “CCGGCTGTCACGTGGTATTAATAGCTAAGATTACTATATCGACG”, the binding signal was 3.12 log2 normalized fluorescence.
The value for “CCGGCTGACAAGTTGTATTAATAGCTAAGATTACTATATCGACG” was -0.304 log2 normalized fluorescence; that for “CCGGCTGAAACTTGGTATTAATAGCTAAGATTACTATATCGACG” was -0.705 log2 normalized fluorescence.
With “CCGGCTGAAGACGGGTATTAATAGCTAAGATTACTATATCGACG”, the binding signal is -0.654 log2 normalized fluorescence.
The value for “CCGGCTGACATGAGGTATTAATAGCTAAGATTACTATATCGACG” was 2.52 log2 normalized fluorescence; that for “CCGGCAAACACGTGGTATTAATAGCTAAGATTACTATATCGACG” was 3.01 log2 normalized fluorescence; that for “CCGGCTGATGTCCAGTATTAATAGCTAAGATTACTATATCGACG” was -0.249 log2 normalized fluorescence.
Turning to “CCGGCGTCCACGTGGTATTAATAGCTAAGATTACTATATCGACG”, the binding signal is 3.64 log2 normalized fluorescence.
Take “CCGGCTGAATGGGCGTATTAATAGCTAAGATTACTATATCGACG”: the binding signal is 0.274 log2 normalized fluorescence.
As for “CCGGCCGGCACGTGGTATTAATAGCTAAGATTACTATATCGACG”, the figure is 3.27 log2 normalized fluorescence; as for “CCGGCTGACACGTGTAATTAATAGCTAAGATTACTATATCGACG”, 3.24 log2 normalized fluorescence.
As to “CCGGCTGGCACGTGGCATTAATAGCTAAGATTACTATATCGACG”, the binding signal is 3.03 log2 normalized fluorescence.
The value for “CCGGCTGGCACCTGGTATTAATAGCTAAGATTACTATATCGACG” was 1.88 log2 normalized fluorescence.
The value for “CCGGCTGATCGTCAGTATTAATAGCTAAGATTACTATATCGACG” was -0.695 log2 normalized fluorescence; that for “CCGGCTGCCACGTGTTATTAATAGCTAAGATTACTATATCGACG” was 3.28 log2 normalized fluorescence; that for “CCGGCTAATACGTGGTATTAATAGCTAAGATTACTATATCGACG” was 1.49 log2 normalized fluorescence.
On to “CCGGCCGACACGTGATATTAATAGCTAAGATTACTATATCGACG”, for which the binding signal is 3.43 log2 normalized fluorescence.
The value for “CCGGCTGACACGCCATATTAATAGCTAAGATTACTATATCGACG” was 2.41 log2 normalized fluorescence.
As for “CCGGCTGACACGTGACCTTAATAGCTAAGATTACTATATCGACG”, the figure is 3.18 log2 normalized fluorescence; as for “CCGGCGATCACGTGGTATTAATAGCTAAGATTACTATATCGACG”, 3.19 log2 normalized fluorescence.
The value for “CCGGCTGAAGCCCGGTATTAATAGCTAAGATTACTATATCGACG” was -0.644 log2 normalized fluorescence.
Regarding “CCGGCTTACACGTGGTTTTAATAGCTAAGATTACTATATCGACG”, the binding signal was 3.22 log2 normalized fluorescence.
In the case of “CCGGCTGAGACTCCGTATTAATAGCTAAGATTACTATATCGACG”, the binding signal was -0.692 log2 normalized fluorescence.
As for “CCGGCTCGGACGTGGTATTAATAGCTAAGATTACTATATCGACG”, the figure is 1.17 log2 normalized fluorescence.
As for “CCGGCCCACACGTGGTATTAATAGCTAAGATTACTATATCGACG”, the figure is 2.95 log2 normalized fluorescence; as for “CCGGCGTACACGTGGTATTAATAGCTAAGATTACTATATCGACG”, 3.3 log2 normalized fluorescence.
Regarding “CCGGCTGAGTGGATGTATTAATAGCTAAGATTACTATATCGACG”, the binding signal is 0.0423 log2 normalized fluorescence.
As for “CCGGCTGACACGGCTTATTAATAGCTAAGATTACTATATCGACG”, the figure is 0.66 log2 normalized fluorescence; as for “CCGGCTGAACCCTGGTATTAATAGCTAAGATTACTATATCGACG”, -0.595 log2 normalized fluorescence.
